TRAIL sens C8: caspase-8 TRAIL sensitization | NB7+C8 cells + TRAIL, ATPlite viability luminescence | AID 624354 | inhibition (viability loss, TRAIL sensitization), % at 10 µM | 360,000 tested, 1% active;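 active = compounds causing at least 50% loss of cell viability in the single-dose screen, relative to plate controls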
STAT1 blocker: inhibitors of IFN-gamma induced STAT1 signaling; NIH 3T3 STAT1-luciferase reporter, luminescence; inhibition, % at 5.5 µM; 200,000 tested, 0.35% active;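 active = inhibition above a set limit, the mean inhibition across all tested compounds plus 3 SD, cut at about 34% in these data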;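 note: 0% = IFN-gamma with DMSO and 100% = IFN-gamma with 300 µM nifuroxazide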
HSP90 inh: blocks HSP90-mediated luciferase refolding in reticulocyte lysate. Rabbit reticulocyte lysate, luciferase refolding luminescence, 3 h. inhibition, % at 5.6 µM. 290,000 tested, 0.91% active. AID 1789;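 active = inhibition above the screen-wide mean plus 3 SD, computed separately per campaign, cut at about 16% in these data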;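 note: 0% = DMSO wells and 100% = 60 µM geldanamycin wells; inhibitors lower the luminescence because luciferase stays unfolded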
HSF1 inh: HSF1 inhibition; NIH3T3-HGL HSE-luciferase, MG132-induced, luminescence 8 h; active compounds read low; activity change, negative = inhibition, % at 7.5 µM (by protocol); 300,000 tested, 0.77% active;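 active = more than half of replicate wells show activity change below -50%, luminescence cut by over half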;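 note: luciferase reports HSF-1 transcriptional activity via heat shock element; 0% = median of DMSO wells and -100% = zero luminescence signal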
PPC-1+TRAIL kill: kills PPC-1 cancer cells in the presence of TRAIL | cell killing (% activity), % at 4 µM or 5 µM | 220,000 tested, 0.41% active | PPC-1 cells + TRAIL, ATPLite viability luminescence | AID 1443;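 active = cell killing above 50% in the first pass at 4 µM, then a duplicate retest at 5 µM averaging 50% or more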;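 note: plate controls were cells with TRAIL plus DMSO for no effect and medium-only wells lacking cells for full effect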
STAT3 inh: inhibitors of IL-6 induced STAT3 signaling; U3A cells, IL-6 STAT3-luciferase reporter, luminescence; host cell line lacks STAT1; inhibition, % at 5.5 µM; 190,000 tested, 0.89% active;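 active = inhibition above the mean inhibition across all screened compounds plus 3 SD, cut at about 44% in these data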;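 note: 0% = DMSO only wells and 100% = 100 µM nifuroxazide control wells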
The depositor's hits bear a star; · = no result shown. Compounds with a hit are over-represented: about 2.4% of the library has one in this group of screens.

SMILES	TRAIL sens C8	STAT1 blocker	HSP90 inh	HSF1 inh	PPC-1+TRAIL kill	STAT3 inh
CCOC(=O)c1ccc(N/C=C/C(=O)c2ccco2)cc1	51*	-22	5	-29	26	43
CC(NO)/C(=N\O)c1cccs1 (centres undefined)	9	-5	-2	-51*	11	-2
Cn1c2ccccc2c(=O)c2ccc(NCc3ccc4c(c3)OCO4)cc21	10	·	·	·	·	·
CC1CCN(S(=O)(=O)N2CCC(C(=O)NCc3ccc(F)cc3Cl)CC2)CC1	-6	·	·	·	·	·
O=C(NCCN1CCCCC1)Nc1cccc(F)c1	-11	·	16*	-2	·	·
CCCCCCCCCC1(CC(=O)OCC)SCCN1C(N)=O (centres undefined)	-3	·	·	·	·	·
CN(C)c1ccc(NC(=S)Nc2ccc3c(c2)c(=O)n(C)n3-c2ccc(C(C)(C)C)cc2)cc1	0	·	·	·	·	·
O=C(Nc1nnc(S(=O)(=O)N2CCCCCC2)s1)c1ccccc1Cl	5	·	0	-70*	·	·
COc1ccccc1N=C1NC(=O)/C(=C/c2ccc(N(C)C)cc2)S1	49*	·	-1	12	·	·
CN(C)CCCN(C(=O)c1nc2ccccc2s1)c1nc2ccc(F)cc2s1	2	·	·	1	·	·
CSc1ccc(/C=N/NC(=O)c2cccc(O)c2)cc1	74*	4	6	21	54*	47*
CCCN(C)C1CN(Cc2cn(CCCC(=O)OC)nn2)S(=O)(=O)C1 (centres undefined)	1	·	·	·	·	·
Cc1cccc2sc(NC(=O)[C@H](C)N3C(=O)C4CC=CCC4C3=O)nc12 (some centres undefined)	-3	·	5	-56*	18	·
COc1cc(NC(=O)Nc2nc(C(N)Cc3ccc(C(F)(F)F)cc3)cs2)cc(OC)c1OC (centres undefined)	53*	·	·	·	·	·
O=C(Nc1ccc2ccccc2c1)C(c1ccccc1)n1c(=O)c(-c2cc3ccccc3[nH]2)nc2ccccc21 (centres undefined)	-7	·	·	·	·	·
C/[N+]([O-])=C\C1C(=O)CC(C)(C)CC1=O	4	-2	-2	-55*	9	-5
Cc1ccc(-c2cc(NC(=O)CCl)n(-c3ccccc3)n2)cc1	45	0	3	50	36	24
O=C(O)/C=C\C(=O)NNC(=O)c1cc(-c2ccccc2)n[nH]1	7	·	-1	-2	-9	·
COc1cc(OC)cc(C(=O)Nc2nc3ccccc3[nH]2)c1	53*	-34	-4	8	22	5
CCS(=O)(=O)N1CCCC(C(=O)NCCc2ccc(OC)c(OC)c2)C1 (centres undefined)	-7	4	-2	-5	21	-4
OC(c1ccc(F)cc1)c1nc(-c2ccc(Cl)cc2)cs1 (centres undefined)	-4	·	·	·	·	·
Cc1cccc(Cl)c1NC(=O)N1CCCN(c2nc3ccc(Cl)cc3s2)CC1	8	·	3	5	22	·
Cc1ccnc(N2CCCC(C(=O)NCc3cccs3)C2)n1 (centres undefined)	-16	-3	0	-66*	0	3
O=C(C1=C[C@@H](c2coc3ccccc3c2=O)C[C@@H](OCCCCO)O1)N1CCN(Cc2ccc3c(c2)OCO3)CC1	2	-4	17*	-27	10	·
CCn1nc(C(=O)NCCc2ccc(S(N)(=O)=O)cc2)c2ccccc2c1=O	47*	1	1	1	-2	8
SMILES	TRAIL sens C8	STAT1 blocker	HSP90 inh	HSF1 inh	PPC-1+TRAIL kill	STAT3 inh
CC(=O)N1CCCC(C)(C(=O)Nc2ccc3oc(C)nc3c2)C1 (centres undefined)	-4	·	·	·	·	·
COC(=O)C1=C(C)N(Cc2ccccc2)C(=NCC(C)C)N[C@H]1c1cccc(C(F)(F)F)c1	56*	·	·	·	·	·
CC(C)c1ccc2oc3nc(N)c(C(=O)O)cc3c(=O)c2c1	·	·	4	2	83*	·
Cc1cc(N2CCN(C(c3ccnc4ccccc34)c3nnnn3-c3c(C)cccc3C)CC2)c2ccccc2n1 (centres undefined)	16	·	·	·	·	·
CC(C)C[C@@H]1COc2cc(N3CCC[C@H]3CO)ccc2S(=O)(=O)N1	-4	·	·	·	·	·
CCC1(c2ccccc2)NC(=O)N(CC(=O)NCC2COc3ccccc3O2)C1=O (centres undefined)	-8	·	·	·	·	·
O=C(c1ccccc1)C1C(=O)c2ccccc2C1=O	13	1	2	16	-8	-2
CCN(CC)C(=O)C1CCCN(c2ncnc3c2cnn3-c2ccc(Cl)cc2)C1 (centres undefined)	5	·	6	-42	·	·
NC(Cc1ccc(C(F)(F)F)cc1)c1csc(NC(=O)NCCc2ccccc2)n1 (centres undefined)	45	·	·	·	·	·
Cc1ccc(-c2cc(C(=O)N3CCN(c4ncccn4)CC3)c3ccccc3n2)cc1	67*	-19	0	14	44	10
CCN(CC)c1ccc2c(C)c(Cl)c(=O)oc2c1	-4	-14	-3	-5	18	-3
CC(C)[C@@H]1Cc2[nH][nH]c(=O)c2[C@H](c2ccc(F)cc2)O1	-13	·	·	·	·	·
COc1ccc(Cl)cc1NC(=O)CN(C)C(=O)Cn1cnc2c1c(=O)n(C)c(=O)n2C	0	·	·	-74*	·	·
CCCC(NC(=O)COc1cc2c(c3oc(=O)cc(C)c13)CCC(C)(C)O2)C(=O)O (centres undefined)	-3	·	-2	-55*	·	·
CC(C)C[C@H]1CNC(=O)C(=O)N1C[C@@H]1CCCN1C[C@H](Cc1ccccc1)N1C[C@H](Cc2ccccc2)N(CCc2ccccc2)C(=O)C1=O	-7	·	·	·	·	·
N/C(=N\OC(=O)c1ccccc1Cl)c1cccnc1	69*	-47	-2	16	29	-7
CC(C)N(C(=O)CSc1nnc(Cn2nnc3ccccc32)n1C)C(C)C	-2	9	-5	-1	3	1
CNC[C@@H](Cc1ccccc1)NC[C@@H](CC1CCCCC1)NCCCc1ccccc1	96*	·	1	6	·	·
Cc1ccc2nc(C(C)(C)C)c(Cc3ccccc3C(F)(F)F)n2c1	3	·	·	·	·	·
O=C(Nc1ccc(F)cc1)c1cc2ccccc2o1	27	·	2	35	·	·
COc1ccccc1CNC(=O)COC(=O)C1CCN(S(=O)(=O)c2ccccc2)CC1	4	·	·	1	·	·
Cc1ccc(C(=O)O/N=C(\N)c2ccc(Br)cc2)cc1	81*	-40	2	9	24	18
CN(C)CC(O)c1ccc(C=Cc2ccc(Cl)cc2)cc1 (centres undefined)	89*	·	·	·	·	·
CS(=O)(=O)c1ccc(C(=O)OCC(=O)Nc2cccnc2Cl)cc1[N+](=O)[O-]	3	·	·	·	·	·
CCCCCCCCC(c1nc2cc(C)c(C)cc2[nH]1)n1c(=O)c(-c2ccccc2Br)nc2ccccc21 (centres undefined)	9	·	·	·	·	·
CCOCCCNCc1ccc(OC)cc1	-12	2	4	1	-12	2
COc1ccc2[nH]c(=O)c(CN(Cc3cccs3)S(=O)(=O)c3c(C)ccc4nsnc34)cc2c1	25	27	0	-64*	-3	38
CCCCCCCC[n+]1cccc2c3ccccc3ccc21	59*	38*	1	-18	44	87*
CC#CC(=O)N1CCC(n2nccc2NC(=O)CCc2ccccc2)CC1	-21	·	·	·	·	·
CSCC[C@H](NC(=O)C1CCN(S(=O)(=O)c2ccccc2)CC1)C(=O)NC1CC1	-9	·	0	-71*	·	·

High-throughput results: PubChem BioAssay, several laboratories
